Measured values: PubChem BioAssay (NCI)
Compounds without any hit were thinned out: in the full panel of roughly 83,000, 20% have a hit.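 Each cell line was grown in a 96-well plate and treated with one concentration of compound for 48 hours. Values below 10 were considered active.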 Values without a mark were called inactive. Activity calls are given as the source filed them.

Experiments:
Test in all cases: NCI-60 one-dose screen, 48 h (100 = growth as untreated, 0 = no growth, -100 = all killed)
Conditions in all cases: 10 µM unless noted
SR leukemia = system: SR leukemia
OVCAR-5 ovarian = system: OVCAR-5 ovarian
SK-OV-3 ovarian = system: SK-OV-3 ovarian
IGROV1 ovarian = system: IGROV1 ovarian
OVCAR-3 ovarian = system: OVCAR-3 ovarian
HS 578T breast = system: HS 578T breast
NCI/ADR-RES ovarian = system: NCI/ADR-RES ovarian
RPMI-8226 leukemia = system: RPMI-8226 leukemia
OVCAR-8 ovarian = system: OVCAR-8 ovarian
OVCAR-4 ovarian = system: OVCAR-4 ovarian

Structure (SMILES)	growth (SR leukemia)	growth (OVCAR-5 ovarian)	growth (SK-OV-3 ovarian)	growth (IGROV1 ovarian)	growth (OVCAR-3 ovarian)	growth (HS 578T breast)	growth (NCI/ADR-RES ovarian)	growth (RPMI-8226 leukemia) [%]	growth (OVCAR-8 ovarian)	growth (OVCAR-4 ovarian) [%]
CCCCCCC[C@@H](O)CC(=O)N[C@H](CCCCN)C(=O)N[C@H](Cc1c[nH]c2ccccc12)C(=O)NC(CCCCN)C(=O)N[C@H](CC(C)C)C(=O)N[C@H](Cc1ccccc1)C(=O)N[C@H](CCCCN)C(=O)N[C@H](CCCCN)C(=O)N[C@H](CC(C)C)C(=O)N1CCCC1C(=O)N[C@H](CCCCN)C(=O)N[C@H](Cc1ccccc1)C(=O)N[C@H](CC(C)C)C(=O)N[C@H](Cc1c[nH]cn1)C(=O)N[C@H](CC(C)C)C(=O)N[C@H](C)C(=O)N[C@H](CCCCN)C(=O)N[C@H](CCCCN)C(=O)N[C@H](Cc1ccccc1)C(=O)O (some centres not stated)	-13.1% (active)	-63% (active)	-62.8% (active)	-29.4% (active)	-41.3% (active)	-42.4% (active)	-23.6% (active)	–	–	–
CCN(Cc1ccc(CN(CC)C(=O)C(Br)Br)cc1)C(=O)C(Br)Br	–	71.1%	79.8%	46.4%	8.57% (active)	38.1%	39.7%	14.2	20.4%	32.1
CC(Cc1nnc(SCC(=O)Nc2ccc(I)cc2)n1N)c1ccccc1 (configuration not stated)	–	84.4%	97.8%	8.44% (active)	111%	119%	96%	59.8	95.9%	172
Cc1ccc(Cn2c(-c3cccs3)nc3ccccc32)cc1	–	98.8%	100%	81.8%	93.9%	89.2%	85.6%	77.8	82.3%	76.6
COc1ccc(-c2nc(-c3ccccc3)c(-c3ccccc3)n2C2CC2)cc1OC1CCCCC1	–	83%	89.4%	63.1%	58.4%	73.8%	55.3%	48.7	55.4%	67.9
Clc1cccc(Cl)c1Cn1c(-c2cncs2)nc2ccccc21	–	94%	96.3%	82.6%	90.5%	97%	73%	56.7	87%	82.1
C=CCc1cc(Cl)cc2c(OC(C)=O)c(C(C)=O)c(-c3ccccc3)nc12	–	111%	99.9%	82.3%	107%	102%	119%	97.4	113%	100
Nc1cc2c(cc1N)-c1cc(N)c(N)cc1C2	–	109%	99.2%	97.6%	109%	94.3%	111%	95.9	103%	108
CC(=O)c1cc(C(=O)c2ccc3c(c2)Sc2ccccc2N3)c2cc(C)ccn12	–	41.2%	16.6%	27.8%	-14.3% (active)	14.5%	12.1%	12.3	4.39% (active)	38.1
Cc1ccc2c(c1)C(C)Cc1c(N(C)C)ncnc1N2C (configuration not stated)	–	83.9%	35.1%	59.5%	14%	6.88% (active)	28.5%	32.4	51%	61.1
Cc1ccc2c(c1)C(C)Cc1c(ncnc1-n1cnc3ccccc31)N2C (configuration not stated)	–	42.8%	43.5%	37.6%	-34.7% (active)	8.03% (active)	17%	21.8	21.3%	30
CCOC(=O)c1cc(/C(=N\O)c2cc(OC)c(OC)c(OC)c2)n2c(C)cccc12	–	73.2%	38.4%	52.5%	15.7%	12.4%	29.3%	41.5	54.3%	54.1
CCN(CC)S(=O)(=O)c1ccc2[nH]c(=O)cc(C(=O)Nc3ccc(OC)cc3OC)c2c1	–	100%	108%	34.4%	118%	103%	99.6%	108	109%	115
Cc1nn(-c2ccc(Cl)cc2)c(=O)n1CCOc1ccccc1Cl	–	102%	92.9%	117%	121%	90.3%	89.9%	88.9	92.7%	68.1
O=C(CN1CCN(c2cc3c(cc2F)c(=O)c(C(=O)O)cn3C2CC2)CC1)Nc1ccc(C(=O)/C=C/c2ccc(Cl)cc2)cc1	–	115%	110%	121%	128%	108%	111%	90.2	98%	95.4
COc1ccc2c(c1)C(C)Cc1c(N(C)C)ncnc1N2C (configuration not stated)	–	73.2%	30%	54.4%	10.3%	13.3%	36.2%	30.8	40.8%	62.4
N#CC1=C(N)OC2=C(C(=O)CCC2)C1c1ccco1 (configuration not stated)	–	104%	98.2%	107%	113%	115%	103%	100	103%	106
NC(=O)c1c(NC(=O)c2ccc(OCC3CCCO3)cc2)sc2c1CCCC2 (configuration not stated)	–	101%	119%	-23.3% (active)	108%	-24.5% (active)	97.1%	83.7	104%	115
Cc1cc2c(c(=O)o1)C(c1ccc(OC(=O)N3CCOCC3)cc1)C(C#N)=C(N)O2 (configuration not stated)	–	98.9%	101%	107%	109%	116%	105%	109	104%	109
COc1cc(Cn2c(-c3nonc3N)nc3ccccc32)ccc1C	–	34%	29.9%	47.6%	-34.7% (active)	22.5%	21.2%	19.2	31.6%	62.6
O=C(Nc1ccc(F)c(Cl)c1)c1n[nH]c(=O)c2ccccc12	–	107%	119%	8.17% (active)	94.6%	129%	112%	119	95.4%	96.1
Cn1c(=O)c2c(nc3n2CCN(CCc2ccc(OCCN4CCOCC4)cc2)C3)n(C)c1=O	–	103%	118%	108%	110%	106%	112%	100	109%	95.5
c1cc(-c2ccc3c(c2)OCO3)n2nccc2n1	–	94.2%	106%	102%	103%	105%	107%	97.1	98.6%	98.1
CN1C(=O)[C@H]2c3c1cccc3[C@@]13NC(=O)O[C@H]1[C@H](CCC3(C)C)C2(C)C	–	101%	120%	107%	103%	89.1%	98.8%	97	96.1%	99
CN(C)c1nc(N)c(N=O)c(N)n1	–	111%	99.2%	110%	101%	106%	122%	110	114%	108
COc1ccc(C(=O)N2CCN(C(=O)c3cc(OC)c(OC)c(OC)c3)CC2)cc1OCCCCOc1cc2c(cc1OC)C(=O)N1CCC[C@H]1C=N2	–	111%	108%	-18.9% (active)	105%	-24.2% (active)	110%	90.3	209%	112
